From PubChem
RXFP1 agonist: agonists of human relaxin receptor RXFP1; Potency, µM (doses to about 57.5 µM), actives largely listed as activators; 370,000 compounds, 0.3% hits; HEK293T-RXFP1 cAMP TR-FRET, 30 min; response scale: percent of porcine relaxin response, buffer zero; active means well fitted activation curve with a large enough effect; inconclusive means small, poorly fitted or top-dose-only effect; further: nearly all actives have a fitted effect of over 60% in size
Target sequence (Q9HBX9 whole entry, looked up): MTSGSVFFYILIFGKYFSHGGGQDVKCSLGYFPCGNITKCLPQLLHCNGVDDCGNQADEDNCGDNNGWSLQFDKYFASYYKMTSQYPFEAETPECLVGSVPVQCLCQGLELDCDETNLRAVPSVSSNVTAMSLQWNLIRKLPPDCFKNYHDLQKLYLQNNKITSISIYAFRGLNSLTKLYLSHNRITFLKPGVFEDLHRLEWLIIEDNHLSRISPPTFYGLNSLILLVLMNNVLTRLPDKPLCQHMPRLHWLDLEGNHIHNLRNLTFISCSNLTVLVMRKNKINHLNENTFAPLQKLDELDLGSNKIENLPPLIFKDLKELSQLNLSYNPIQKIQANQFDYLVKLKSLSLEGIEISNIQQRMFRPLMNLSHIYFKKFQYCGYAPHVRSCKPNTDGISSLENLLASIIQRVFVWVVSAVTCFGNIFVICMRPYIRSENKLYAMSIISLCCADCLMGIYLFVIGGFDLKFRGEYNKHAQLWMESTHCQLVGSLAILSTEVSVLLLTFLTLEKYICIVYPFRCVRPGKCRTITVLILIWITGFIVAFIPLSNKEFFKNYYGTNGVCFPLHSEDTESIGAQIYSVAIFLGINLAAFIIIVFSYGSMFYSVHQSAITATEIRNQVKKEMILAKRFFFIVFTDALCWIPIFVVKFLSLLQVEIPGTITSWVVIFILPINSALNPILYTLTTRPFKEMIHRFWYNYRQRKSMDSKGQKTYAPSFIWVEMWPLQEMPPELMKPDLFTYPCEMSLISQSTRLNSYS
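HEK293T cells stably expressing RXFP1 were pretreated with the PDE4 inhibitor Ro 20174, exposed to compounds for 30 min at 37C, lysed, and cAMP was read by TR-FRET. Data normalized to buffer (basal) and 29 nM porcine relaxin (100%).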
gsp antag: antagonists of gsp mutant (McCune-Albright syndrome); 340,000 compounds, 0.4% hits; Potency, µM (doses to about 76.9 µM), hits mostly inhibitors; gsp-mutant cells, cAMP HTRF, 30 min; AID 624288; calls by dose curve; cell line not stated here;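 further: intracellular cAMP measured with PDE inhibitor Ro 20-1724 present during compound exposure; nearly all actives have a fitted effect of over 65% in size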
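HTRF cAMP read-out (cAMP-d2 plus anti-cAMP antibody-K in lysis buffer, 30 min RT). Before lysis, cells are exposed to compounds with […] for 30 min at 37C in DPBS containing Ca/Mg, BSA and Tween 20.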
RXFP1 antagonist: antagonists of human relaxin receptor RXFP1 | Q9HBX9 | HEK293-RXFP1, relaxin-stimulated cAMP HTRF, 30 min; stronger effect = lower value | activity change, negative = inhibition, % at 57.5 µM | 350,000 compounds, 0.59% hits;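 active means activity change of -60% or lower, but not beyond a set lower limit; inconclusive means change between -60% and -40%, or beyond the set limit; inactive means change above -40%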
gsp ag: agonists of gsp mutant (McCune-Albright syndrome). gsp mutant cells, cAMP HTRF, 30 min. Potency, µM (doses to about 76.9 µM), usual class: activators. 340,000 compounds, 0.13% hits; active means well fitted activation curve with a large enough effect; inconclusive means small, poorly fitted or top-dose-only effect, or another doubt; inactive means no such curve, though single readings can be large or run the other way; cell line not stated here;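 further: phosphodiesterase inhibitor Ro 20-1724 added with compounds to block cAMP breakdown; nearly all actives have a fitted effect of over 60% in size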
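Cells stably selected in G418 were plated at 2000/well, grown 16-24 hr, then given compounds in DMSO with the PDE inhibitor […] (300 uM solution added) for 30 min at 37C; cAMP was read by HTRF.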
pAkt inh: inhibitors of Akt phosphorylation | Neuro2A IGF-stimulated pAkt S473 HTRF, 20 min; stronger effect = lower value | activity change, % for hits at 50 µM | 360,000 compounds, 0.32% hits | AID 651550; in the data active means activity change below about -80%; inconclusive means mostly about -51% to -80%
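Neuro2A cells in DMEM with 0.5% FBS, overnight at 37 deg C, given compound at single 50 µM final, then IGF (6 nM final) for 20 min at 37 deg C. Lysed; phospho-Akt Ser473 by HTRF after 24 h, 665/615 ratio.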
A number is an active result; . = inactive; ? = inconclusive; / = no result given; ! = repeats disagree; [ ] = dose if it differs, or a comment. Hits are enriched below; roughly 1.2% of the tested compounds scored in any of these assays.

SMILES | RXFP1 agonist | gsp antag | RXFP1 antagonist | gsp ag | pAkt inh
COc1ccccc1N1CCN(C(=O)c2ccc(C(C)(C)C)cc2)CC1 | . | . | . | . | .
CC(C)C(=O)Nc1cccc(C(F)(F)F)c1 | / | / | . | / | /
Cc1ccccc1-c1cc(C(=O)Nc2sc(C(=O)OC(C)C)c(C)c2C#N)c2ccccc2n1 | . | 11.2µM | -64.7 | . | .
CC(=O)Nc1ccc(NC(=O)C(C)OC(=O)/C(C#N)=C/c2ccc(N(C)C)cc2)cc1 (stereo unspecified) | . | . | . | ? | .
COc1ccc(C(c2c(C)[nH]n(C(N)=S)c2=O)C(C#N)C#N)cc1 (stereo unspecified) | . | . | . | . | .
COc1ccc(N(Cc2ccccc2)C(=O)CSc2nnc(Cn3nnc4ccccc43)o2)cc1 | . | 28.2µM | . | . | .
N#C/C=C1/NC(=O)c2ccccc2S1 | . | . | . | . | -110%
COC(=O)c1ccccc1S(=O)(=O)Oc1ccc(-c2ccc(C(=O)O)cc2)cc1 | . | 28µM | . | .[15.4 µM] | .
O=C(NCC1CCN(Cc2ccccc2Cl)CC1)c1cc2ccc3cccnc3c2[nH]1 | . | / | . | / | /
O=C(NCC(c1ccccc1)c1ccccc1)c1nn(-c2ccccc2Cl)nc1CO | . | / | -66 | / | /
CCOC(=O)c1cc(-c2ccc(OC)cc2)n(CCC(=O)NC2CCC(C)CC2)c1C (stereo unspecified) | . | / | ? | / | /
COc1ccccc1NC(=O)CN1C(=O)CC(c2ccc(C)c(C)c2)=Nc2ccccc21 | . | / | . | / | /
CN(C(=O)Nc1ccc(Cl)cc1)c1c2c(nn1C)CCCC2 | . | . | . | . | -87%
CCCc1cc(C(=O)N/N=C/c2ccc(CC)s2)c2ccccc2n1 | . | . | . | . | -118%
Cn1c2cc(B(O)O)sc2c2cnn(Cc3ccc(F)cc3F)c(=O)c21 | . | / | / | / | /
CCOc1ncc(F)c(=O)[nH]1 | / | / | . | / | /
O=C(O)c1cc(-c2ccc3c(c2)OCO3)nc2ccc(Br)cc12 | 16µM | . | . | 10µM | .
O=C(CSCc1ccc(Cl)cc1)Nc1cc([N+](=O)[O-])ccc1O | . | ? | . | . | .
COc1cccc(CNc2ccc3[nH]c(=O)[nH]c3c2)c1OCc1ccccc1Cl | . | . | -74.8 | . | .
Cc1cccc(Nc2nc(-c3ccc(O)cc3O)cs2)n1 | . | . | -79 | . | .
Nc1cc(C(F)(F)F)ccc1S | / | / | . | / | /
CCOc1ccccc1-c1noc(CSc2nnc(-c3ccncc3)n2-c2ccc(F)cc2)n1 | . | / | . | / | /
O=C(N/N=C/c1cccnc1)c1ccc([N+](=O)[O-])cc1Cl | . | . | . | . | -83%
COc1cc(NS(=O)(=O)c2ccc(-c3cc(C)no3)cc2)cc(OC)c1 | . | / | . | / | /
c1ccc(OCCSc2nnnn2C2CCCCC2)cc1 | . | . | . | . | -111.7%
SMILES | RXFP1 agonist | gsp antag | RXFP1 antagonist | gsp ag | pAkt inh
O=C(NCC(c1ccco1)S(=O)(=O)c1cccs1)c1ccccc1 (stereo unspecified) | . | / | . | / | /
COc1cc(/C=C(/C#N)C(=O)c2c(C)[nH]c3ccccc23)ccc1OCC#N | . | . | . | . | .
COC(=O)c1cccc(Nc2cc(C)nc(-c3ccccc3O)n2)c1 | . | ? | . | . | .
CC(=O)OCCNc1cc(Sc2nc3ccccc3[nH]2)c2nonc2c1[N+](=O)[O-] | . | ? | -78 | ? | .
COc1cc(CNCCSc2nnnn2C)ccc1OCc1ccc(C)cc1 | . | / | . | / | /
Cc1ccc(C2Nc3cc(C)c(C)cc3-n3c(-c4ccccc4)c4c(=O)n(C)c(=O)n(C)c4c32)o1 (stereo unspecified) | . | / | . | / | /
Cc1cccc(NCc2ccccc2O)c1 | . | . | . | . | -101%
Cc1cc(C)n2nc(C(=O)Nc3ccc4c(c3)OCCO4)nc2n1 | 14µM | . | . | ? | .
Cc1cccc(CN2CCc3c([nH]c4ccccc34)C2)c1 | . | . | ? | . | .
CCN1CCN(c2cc3c(cc2F)c(=O)c(S(=O)(=O)c2cc(C)cc(C)c2)cn3CC)CC1 | . | / | . | / | /
Cc1ccc(N(CC(=O)NCCc2ccc(F)cc2)S(=O)(=O)c2ccc(Cl)c([N+](=O)[O-])c2)c(C)c1 | . | 25.1µM | . | . | .
Cc1ccc(SCC(=O)N(C)CC(=O)Nc2cccc(F)c2)cc1 | . | . | . | . | .
O=C1c2ccccc2C(=O)c2c(NCc3cccnc3)cccc21 | . | . | . | . | .
Cc1cccc(N2CCN(C(=O)C3CCN(c4nnc(-n5cccc5)s4)CC3)CC2C)c1 (stereo unspecified) | . | 28µM | -68 | . | .
Cn1c(C(=O)N2CCOCC2)cnc1Sc1ncc(C(F)(F)F)cc1Cl | . | . | . | ? | -114%
Cc1ccc2c(c1)nnn2C1CCN(S(=O)(=O)c2ccc3ccccc3c2)CC1 | . | . | . | . | .
COC(=O)c1ccc(Nc2cc(C)nc(-c3ccccc3O)n2)cc1 | . | . | . | ? | -86%
CCOC(=O)C1=C(O)/C(=C\c2cc(C)n(-c3ccccc3F)c2C)N=C1C | . | . | . | .[15.4 µM] | .
COc1ccc(CC(=O)N/N=C/c2cccnc2)cc1OC | 32µM | . | . | . | .
NS(=O)(=O)c1ccc(CCNc2ncnc3c2cnn3-c2cccc(Cl)c2)cc1 | . | / | -84 | / | /
CCC(C(=O)OCC(=O)Nc1cc(C)ccc1OC)c1ccccc1 (stereo unspecified) | . | . | . | . | .
CC(=O)NS(=O)(=O)c1ccc(N=c2ssc3c2-c2cc(C)c(C)cc2NC3(C)C)cc1 | . | 14µM | . | .[15.4 µM] | .
CC(C)[C@H](NC(=O)[C@@H]1Cc2ccccc2CN1C(=O)OC(C)(C)C)C(=O)NC1CCCC1 | . | ? | -102.9 | . | /
Cc1cc(=O)[nH]c(SCn2nnc3ccccc3c2=O)n1 | . | . | . | ? | -99%
CC(C)CCNC(=O)c1ccc(Cn2c(=S)[nH]c3ccccc3c2=O)cc1 | . | . | -73 | . | .
SMILES | RXFP1 agonist | gsp antag | RXFP1 antagonist | gsp ag | pAkt inh
COc1ccc(F)cc1S(=O)(=O)NCCc1sc2nc(-c3ccc(F)cc3)nn2c1C | . | / | . | / | /
O=P1(Nn2cnnc2)C=C(c2ccccc2)OC(c2ccccc2)=C1 | . | . | . | . | .
Cc1ccc2c(c1)c(=O)c(C(=O)c1ccccc1)cn2Cc1ccccc1F | . | / | . | / | /
Cc1sc2ncnc(N3CCC(C(=O)NCC(=O)Nc4ccc(F)c(F)c4)CC3)c2c1C | . | 39.8µM | . | . | .
Cn1c(=S)[nH]c2c(c1=O)C(C)(C)Cc1ccccc1-2 | 16µM | . | . | .[15.4 µM] | .
O=C(Cc1ccc(Cl)cc1)Nc1ccccc1N1CCN(C(=O)c2ccccc2)CC1 | . | 28µM | . | . | .
CCOc1ccc(OCC(=O)N2CCOCC2)cc1 | . | . | . | . | -98%
O=C(c1ccc2nc(-c3ccco3)c(-c3ccco3)nc2c1)N1CCN(c2ccccc2)CC1 | . | . | . | . | .
COc1cccc(-c2ccc3ncnc(NCc4cccc(F)c4)c3c2)c1 | . | / | / | / | /
